Measurements from PubChem BioAssay (NCI).
Compounds without any hit were thinned out: in the full panel of roughly 79,000, 15% have a hit. A number with no mark means an inactive call. The source made the active and inactive calls. No stated cut-off is given here; in the data, active means growth inhibition above about 70%; inactive means the rest.

What was measured:
[1] = NCI Yeast Anticancer Drug Screen. Data for the rad52 strain (AID 147);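 further: 0% = growth of vehicle-treated control cultures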; settings: S. cerevisiae rad52 mutant growth inhibition, stronger effect = higher value
In short: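 Growth of repair-deficient yeast cells was compared between compound-treated and vehicle-treated cultures to give percent inhibition.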

[2] = NCI Yeast Anticancer Drug Screen. Data for the wt1 strain (AID 149);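 further: 0% = growth of vehicle-treated wt1 cultures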; settings: S. cerevisiae wt1 strain (SPY 50644) growth inhibition, stronger effect = higher value
In short: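 Measured: growth of wt1 yeast under compound versus vehicle treatment, reported as inhibition.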

[3] = NCI Yeast Anticancer Drug Screen. Data for the rad50EPP+ strain (AID 151);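 further: 0% = growth of vehicle-treated control cultures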; settings: S. cerevisiae rad50 mutant strain, stronger effect = higher value
In short: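 Measured: growth inhibition of rad50EPP+ yeast. Reference: vehicle-treated controls. Screen uses strains with defined genetic alterations in DNA damage repair or cell cycle control.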

[4] = NCI Yeast Anticancer Drug Screen. Data for the mgt1 strain (AID 153); settings: S. cerevisiae mgt1 mutant growth inhibition, stronger effect = higher value
In short: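 Compounds were applied to mgt1 mutant yeast, and growth was then compared against vehicle-treated control cultures to give percent inhibition.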

[5] = NCI Yeast Anticancer Drug Screen. Data for the rad50 strain (AID 155);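 further: 0% = growth of vehicle-only cultures of the same strain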; settings: S. cerevisiae rad50 strain growth inhibition, stronger effect = higher value
In short: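 Growth of the mutant yeast was measured after compound exposure and referenced to vehicle-treated cultures.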

[6] = NCI Yeast Anticancer Drug Screen. Data for the mec2-1 strain (AID 157); settings: S. cerevisiae mec2-1 strain, stronger effect = higher value
In short: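 Compounds were applied to mec2-1 yeast cells. Their growth was then compared with that of vehicle-treated cultures to give growth inhibition.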

[7] = NCI Yeast Anticancer Drug Screen. Data for the rad14 strain (AID 159);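 further: 0% = growth of vehicle-treated control cultures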; settings: S. cerevisiae rad14 strain growth inhibition, stronger effect = higher value
In short: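 Here, inhibition of yeast growth was measured after compound exposure, using a strain with a genetic defect in DNA damage repair and vehicle-treated cultures as the reference.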

[8] = NCI Yeast Anticancer Drug Screen. Data for the sgs1 mgt1 strain (AID 161);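 further: 0% = growth of cultures given vehicle only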; settings: S. cerevisiae sgs1 mgt1 strain, stronger effect = higher value
In short: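 This yeast growth screen uses a strain with defined DNA-repair lesions; compound-treated growth is compared with vehicle-treated growth.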

[9] = NCI Yeast Anticancer Drug Screen. Data for the CLN2oe strain (AID 163);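 further: 0% = growth of vehicle-only control cultures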; settings: S. cerevisiae CLN2oe strain, stronger effect = higher value
In short: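 Cells of an engineered yeast line with disturbed cell-cycle regulation are treated with compound. Inhibition of growth is then calculated relative to the vehicle-treated reference.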

[10] = NCI Yeast Anticancer Drug Screen. Data for the cln2 rad14 strain (AID 165);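 further: 0% = growth equal to vehicle treated cultures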; settings: S. cerevisiae cln2 rad14 strain, stronger effect = higher value
In short: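 Strain: cln2 rad14 yeast, altered in cell cycle control and DNA damage repair. Read-out: growth inhibition vs vehicle.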

[11] = NCI Yeast Anticancer Drug Screen. Data for the bub3 strain (AID 167); settings: S. cerevisiae bub3 mutant strain, stronger effect = higher value
In short: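 Whole-cell yeast assay. The mutant strain was incubated with compounds, and growth inhibition was determined by comparison with vehicle-treated cells.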

[12] = NCI Yeast Anticancer Drug Screen. Data for the wt2 strain (AID 169);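 further: 0% = growth of vehicle-treated yeast cultures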; settings: S. cerevisiae wt2 strain growth inhibition, stronger effect = higher value
In short: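 Growth of compound-treated yeast is measured and expressed as inhibition relative to vehicle-only controls.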

[13] = NCI Yeast Anticancer Drug Screen. Data for the mlh1 strain (AID 171);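 further: 0% = growth of vehicle-treated control cultures of the same strain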; settings: S. cerevisiae mlh1 strain growth inhibition, stronger effect = higher value
In short: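 Test agents were incubated with yeast bearing a defined DNA damage repair or cell cycle control alteration; values are growth inhibition normalised to vehicle-treated cultures.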

[14] = NCI Yeast Anticancer Drug Screen. Data for the sgs1 strain (AID 173);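 further: 0% = growth of vehicle-only control cultures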; settings: S. cerevisiae sgs1 mutant, stronger effect = higher value
In short: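 Strain with an altered DNA repair or cell cycle pathway exposed to compound. Growth then measured. Value = inhibition versus vehicle control.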

[15] = NCI Yeast Anticancer Drug Screen. Data for the mlh1 rad18 strain (AID 175); settings: S. cerevisiae mlh1 rad18 strain growth inhibition, stronger effect = higher value
In short: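 A repair-deficient yeast strain is exposed to test compound, and growth is scored relative to vehicle-treated controls.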

[16] = NCI Yeast Anticancer Drug Screen. Data for the rad18 strain (AID 177); settings: S. cerevisiae rad18 mutant growth inhibition, stronger effect = higher value
In short: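 DNA-repair-defective yeast; compound treatment; growth inhibition scored against vehicle.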

[17] = at 5.0 µM (retest, dose inferred, filed as 0.5)
[18] = at 50.0 µM (retest, dose inferred, filed as 5.0)

## O=Nc1ccc(Nc2ccccc2)cc1
[1]; at 1.2 µM
  growth inhibition: -40%
[1]; at 3.7 µM
  growth inhibition: -58%
[1]; at 11.0 µM
  growth inhibition: -71%
[1]; at 33.0 µM
  growth inhibition: -11%
[1]; at 100.0 µM
  growth inhibition: 96% (active)
[2]; at 1.2 µM
  growth inhibition: -33%
[2]; at 3.7 µM
  growth inhibition: -26%
[2]; at 11.0 µM
  growth inhibition: -13%
[2]; at 33.0 µM
  growth inhibition: 28%
[2]; at 100.0 µM
  growth inhibition: 97% (active)
[3]; at 1.2 µM
  growth inhibition: -14%
[3]; at 3.7 µM
  growth inhibition: -10%
[3]; at 11.0 µM
  growth inhibition: 29%
[3]; at 33.0 µM
  growth inhibition: 97% (active)
[3]; at 100.0 µM
  growth inhibition: 96% (active)
[4]; at 1.2 µM
  growth inhibition: -50%
[4]; at 3.7 µM
  growth inhibition: -60%
[4]; at 11.0 µM
  growth inhibition: -32%
[4]; at 33.0 µM
  growth inhibition: 63%
[4]; at 100.0 µM
  growth inhibition: 97% (active)
[5]; at 1.2 µM
  growth inhibition: -41%
[5]; at 3.7 µM
  growth inhibition: -45%
[5]; [17]
  growth inhibition: 2%
[5]; at 11.0 µM
  growth inhibition: -32%
[5]; at 33.0 µM
  growth inhibition: 39%
[5]; [18]
  growth inhibition: 30%
[5]; at 50.0 µM
  growth inhibition: 88.8% (active)
[5]; at 100.0 µM
  growth inhibition: 95% (active)
[6]; at 1.2 µM
  growth inhibition: -33%
[6]; at 3.7 µM
  growth inhibition: -38%
[6]; [17]
  growth inhibition: -10%
[6]; at 11.0 µM
  growth inhibition: -35%
[6]; at 33.0 µM
  growth inhibition: 84% (active)
[6]; [18]
  growth inhibition: 95% (active)
[6]; at 50.0 µM
  growth inhibition: 91% (active)
[6]; at 100.0 µM
  growth inhibition: 97% (active)
[7]; at 1.2 µM
  growth inhibition: -23%
[7]; at 3.7 µM
  growth inhibition: -28%
[7]; at 11.0 µM
  growth inhibition: -44%
[7]; at 33.0 µM
  growth inhibition: 37%
[7]; at 100.0 µM
  growth inhibition: 96% (active)
[8]; [17]
  growth inhibition: -5%
[8]; [18]
  growth inhibition: 13%
[8]; at 50.0 µM
  growth inhibition: 93.2% (active)
[9]; at 1.2 µM
  growth inhibition: -44%
[9]; at 3.7 µM
  growth inhibition: -35%
[9]; at 11.0 µM
  growth inhibition: -5%
[9]; at 33.0 µM
  growth inhibition: 97% (active)
[9]; at 100.0 µM
  growth inhibition: 96% (active)
[10]; [17]
  growth inhibition: 29%
[10]; [18]
  growth inhibition: 68%
[10]; at 50.0 µM
  growth inhibition: 86.3% (active)
[11]; at 1.2 µM
  growth inhibition: -31%
[11]; at 3.7 µM
  growth inhibition: -14%
[11]; [17]
  growth inhibition: 4%
[11]; at 11.0 µM
  growth inhibition: -16%
[11]; at 33.0 µM
  growth inhibition: 97% (active)
[11]; [18]
  growth inhibition: 91% (active)
[11]; at 50.0 µM
  growth inhibition: 90.5% (active)
[11]; at 100.0 µM
  growth inhibition: 97% (active)
[12]; at 1.2 µM
  growth inhibition: -52%
[12]; at 3.7 µM
  growth inhibition: -47%
[12]; at 11.0 µM
  growth inhibition: -59%
[12]; at 33.0 µM
  growth inhibition: 54%
[12]; at 100.0 µM
  growth inhibition: 97% (active)
[13]; at 1.2 µM
  growth inhibition: -42%
[13]; at 3.7 µM
  growth inhibition: -36%
[13]; at 11.0 µM
  growth inhibition: -26%
[13]; at 33.0 µM
  growth inhibition: 83% (active)
[13]; at 100.0 µM
  growth inhibition: 96% (active)
[14]; at 1.2 µM
  growth inhibition: -40%
[14]; at 3.7 µM
  growth inhibition: -42%
[14]; at 11.0 µM
  growth inhibition: -28%
[14]; at 33.0 µM
  growth inhibition: 55%
[14]; at 100.0 µM
  growth inhibition: 97% (active)
[15]; [17]
  growth inhibition: 26%
[15]; [18]
  growth inhibition: 93% (active)
[15]; at 50.0 µM
  growth inhibition: 89.5% (active)
[16]; at 1.2 µM
  growth inhibition: -33%
[16]; at 3.7 µM
  growth inhibition: -24%
[16]; at 11.0 µM
  growth inhibition: 9%
[16]; at 33.0 µM
  growth inhibition: 77% (active)
[16]; at 100.0 µM
  growth inhibition: 96% (active)

## O=C(NC(=S)Nc1ccccn1)c1ccccc1
[1]; at 1.2 µM
  growth inhibition: -30%
[1]; at 3.7 µM
  growth inhibition: -43%
[1]; at 11.0 µM
  growth inhibition: -35%
[1]; at 33.0 µM
  growth inhibition: -28%
[1]; at 100.0 µM
  growth inhibition: -22%
[2]; at 1.2 µM
  growth inhibition: -26%
[2]; at 3.7 µM
  growth inhibition: -36%
[2]; at 11.0 µM
  growth inhibition: -32%
[2]; at 33.0 µM
  growth inhibition: -19%
[2]; at 100.0 µM
  growth inhibition: -24%
[3]; at 1.2 µM
  growth inhibition: -30%
[3]; at 3.7 µM
  growth inhibition: -51%
[3]; at 11.0 µM
  growth inhibition: -69%
[3]; at 33.0 µM
  growth inhibition: -53%
[3]; at 100.0 µM
  growth inhibition: 25%
[4]; at 1.2 µM
  growth inhibition: -62%
[4]; at 3.7 µM
  growth inhibition: -40%
[4]; at 11.0 µM
  growth inhibition: -58%
[4]; at 33.0 µM
  growth inhibition: -41%
[4]; at 100.0 µM
  growth inhibition: -22%
[5]; at 1.2 µM
  growth inhibition: -12%
[5]; at 3.7 µM
  growth inhibition: -9%
[5]; [17]
  growth inhibition: 97% (active)
[5]; at 11.0 µM
  growth inhibition: -19%
[5]; at 33.0 µM
  growth inhibition: -30%
[5]; [18]
  growth inhibition: 100% (active)
[5]; at 50.0 µM
  growth inhibition: 28.7%
[5]; at 100.0 µM
  growth inhibition: -14%
[6]; at 1.2 µM
  growth inhibition: -73%
[6]; at 3.7 µM
  growth inhibition: -55%
[6]; [17]
  growth inhibition: 100% (active)
[6]; at 11.0 µM
  growth inhibition: -51%
[6]; at 33.0 µM
  growth inhibition: -54%
[6]; [18]
  growth inhibition: 100% (active)
[6]; at 50.0 µM
  growth inhibition: 25.1%
[6]; at 100.0 µM
  growth inhibition: -50%
[7]; at 1.2 µM
  growth inhibition: -30%
[7]; at 3.7 µM
  growth inhibition: -20%
[7]; at 11.0 µM
  growth inhibition: -19%
[7]; at 33.0 µM
  growth inhibition: -21%
[7]; at 100.0 µM
  growth inhibition: -23%
[8]; [17]
  growth inhibition: -21%
[8]; [18]
  growth inhibition: 50%
[8]; at 50.0 µM
  growth inhibition: 60.5%
[9]; at 1.2 µM
  growth inhibition: -4%
[9]; at 3.7 µM
  growth inhibition: -15%
[9]; at 11.0 µM
  growth inhibition: -11%
[9]; at 33.0 µM
  growth inhibition: -23%
[9]; at 100.0 µM
  growth inhibition: -15%
[10]; [17]
  growth inhibition: 36%
[10]; [18]
  growth inhibition: 10%
[10]; at 50.0 µM
  growth inhibition: -9.05%
[11]; at 1.2 µM
  growth inhibition: -19%
[11]; at 3.7 µM
  growth inhibition: -22%
[11]; [17]
  growth inhibition: 13%
[11]; at 11.0 µM
  growth inhibition: -13%
[11]; at 33.0 µM
  growth inhibition: 5%
[11]; [18]
  growth inhibition: 57%
[11]; at 50.0 µM
  growth inhibition: 63%
[11]; at 100.0 µM
  growth inhibition: 19%
